Data from PubChem BioAssay (Tox21).
Results filed as inconclusive are left out. Calls of active or inactive are those of the source. Unless noted, calls follow the shape of the dose curve; as a rule, active = well fitted curve in the direction sought with a large enough effect in the repeat runs; inconclusive = weak or mixed curves; inactive = no such curve, though single readings can be large; an effect the other way counts as inactive or inconclusive.

Key:
[1] = qHTS assay to identify small molecule antagonists of the estrogen receptor beta (ER-beta) signaling pathway - cell viability counter screen (AID 1259382);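 also: HEK293T cells carrying ER-beta-UAS-bla reporter stimulated with estradiol; series mostly up to about 92 µM; nearly all actives have a fitted effect of over 55% in size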
In short: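 ER-beta-UAS-bla HEK293T cells in 2% charcoal-stripped FBS medium, treated with compound plus 1 nM 17-beta-estradiol for 16 h at 37C. Viability read by CellTiter-Glo luminescence after 30 min at room temperature in the same wells.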

[2] = target: Estrogen receptor (Homo sapiens) (UniProt P03372); experiment: qHTS assay to identify small molecule agonists of the estrogen receptor alpha (ER-alpha) signaling pathway in the presence of an antagonist (AID 1259383; calls by dose curve; also: top concentration of the series differs between compounds; nearly all actives have a fitted effect of over 15% in size)
Sequence of Estrogen receptor (Homo sapiens) (P03372 whole entry, looked up): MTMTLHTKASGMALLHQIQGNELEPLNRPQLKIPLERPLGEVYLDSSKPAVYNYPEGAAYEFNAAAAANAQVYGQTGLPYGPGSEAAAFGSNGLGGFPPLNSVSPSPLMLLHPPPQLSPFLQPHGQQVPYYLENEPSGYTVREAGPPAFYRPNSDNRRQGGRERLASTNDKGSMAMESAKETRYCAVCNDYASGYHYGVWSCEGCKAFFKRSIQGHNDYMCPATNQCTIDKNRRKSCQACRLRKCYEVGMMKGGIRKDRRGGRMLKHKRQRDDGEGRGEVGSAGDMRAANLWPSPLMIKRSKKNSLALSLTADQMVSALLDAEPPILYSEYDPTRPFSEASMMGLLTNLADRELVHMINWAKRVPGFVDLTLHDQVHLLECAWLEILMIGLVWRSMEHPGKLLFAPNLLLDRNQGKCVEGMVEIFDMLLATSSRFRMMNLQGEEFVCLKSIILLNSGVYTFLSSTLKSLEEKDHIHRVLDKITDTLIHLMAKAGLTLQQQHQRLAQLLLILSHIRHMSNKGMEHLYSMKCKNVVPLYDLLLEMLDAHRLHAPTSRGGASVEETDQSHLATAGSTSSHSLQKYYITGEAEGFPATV
In short: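 VM7Luc4E2 cells express endogenous full-length ER-alpha with an ERE-luciferase reporter and were hormone-deprived for 5 days. Compounds at 15 concentrations were added with 10.0nM ICI-182,780 for 22hr at 37C. Luminescence was read with ONE-Glo.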

[3] = target: Thyrotropin receptor (Homo sapiens) (UniProt P16473); experiment: qHTS assay to identify small molecule antagonists of the thyroid stimulating hormone receptor (TSHR) signaling pathway (AID 1259385; calls by dose curve; also: nearly all actives have a fitted effect of over 20% in size)
Sequence of Thyrotropin receptor (Homo sapiens) (P16473 whole entry, looked up): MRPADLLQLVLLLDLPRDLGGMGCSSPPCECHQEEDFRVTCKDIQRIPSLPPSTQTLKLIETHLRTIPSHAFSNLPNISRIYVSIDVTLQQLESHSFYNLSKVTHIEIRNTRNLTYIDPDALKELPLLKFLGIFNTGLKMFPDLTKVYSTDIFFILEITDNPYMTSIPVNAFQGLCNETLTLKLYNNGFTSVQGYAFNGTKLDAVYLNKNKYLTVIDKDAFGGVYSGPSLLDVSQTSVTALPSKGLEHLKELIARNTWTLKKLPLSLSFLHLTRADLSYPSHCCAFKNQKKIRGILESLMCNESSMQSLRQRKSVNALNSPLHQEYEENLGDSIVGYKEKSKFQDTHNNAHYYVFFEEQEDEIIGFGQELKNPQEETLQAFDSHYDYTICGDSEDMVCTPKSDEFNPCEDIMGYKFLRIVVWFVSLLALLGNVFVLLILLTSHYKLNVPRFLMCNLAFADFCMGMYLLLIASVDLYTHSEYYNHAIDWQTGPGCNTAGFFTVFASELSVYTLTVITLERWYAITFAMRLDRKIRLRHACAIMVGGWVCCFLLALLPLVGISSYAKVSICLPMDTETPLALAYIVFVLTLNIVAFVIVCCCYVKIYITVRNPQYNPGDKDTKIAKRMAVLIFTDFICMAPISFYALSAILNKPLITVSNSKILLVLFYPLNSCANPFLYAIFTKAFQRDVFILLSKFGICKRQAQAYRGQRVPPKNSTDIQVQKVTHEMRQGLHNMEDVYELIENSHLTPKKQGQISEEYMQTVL
In short: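 TSHR-HEK293 cells (800/well) plated 18 h, then compounds with Ro20-1724 and TSH at 1.5 ng/mL final, 30 min at room temperature. cAMP quantified by HTRF (cAMP-d2/anti-cAMP-cryptate, 1 h); 15 concentrations in triplicate.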

[4] = qHTS assay to identify small molecule agonists of the estrogen receptor alpha (ER-alpha) signaling pathway in the presence of an antagonist - cell viability counter screen (AID 1259386);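 also: series mostly up to about 92 µM; cells exposed to compounds for 22 h at 37 °C before the viability read; nearly all actives have a fitted effect of over 30% in size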
In short: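 Cell viability in VM7Luc4E2 cells (endogenous full-length ER-alpha) measured by CellTiter-Fluor fluorescence in the same wells as the luciferase screen. Cells pre-cultured 5 days in charcoal-stripped serum, then treated 22 h with compounds at 15 concentrations plus 10.0nM ICI-182,780.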

[5] = target: Progesterone receptor (Homo sapiens) (UniProt P06401); experiment: qHTS assay to identify small molecule agonists of the progesterone receptor (PR) signaling pathway (AID 1346784; calls by dose curve; also: nearly all actives have a fitted effect of over 30% in size)
Sequence of Progesterone receptor (Homo sapiens) (P06401 whole entry, looked up): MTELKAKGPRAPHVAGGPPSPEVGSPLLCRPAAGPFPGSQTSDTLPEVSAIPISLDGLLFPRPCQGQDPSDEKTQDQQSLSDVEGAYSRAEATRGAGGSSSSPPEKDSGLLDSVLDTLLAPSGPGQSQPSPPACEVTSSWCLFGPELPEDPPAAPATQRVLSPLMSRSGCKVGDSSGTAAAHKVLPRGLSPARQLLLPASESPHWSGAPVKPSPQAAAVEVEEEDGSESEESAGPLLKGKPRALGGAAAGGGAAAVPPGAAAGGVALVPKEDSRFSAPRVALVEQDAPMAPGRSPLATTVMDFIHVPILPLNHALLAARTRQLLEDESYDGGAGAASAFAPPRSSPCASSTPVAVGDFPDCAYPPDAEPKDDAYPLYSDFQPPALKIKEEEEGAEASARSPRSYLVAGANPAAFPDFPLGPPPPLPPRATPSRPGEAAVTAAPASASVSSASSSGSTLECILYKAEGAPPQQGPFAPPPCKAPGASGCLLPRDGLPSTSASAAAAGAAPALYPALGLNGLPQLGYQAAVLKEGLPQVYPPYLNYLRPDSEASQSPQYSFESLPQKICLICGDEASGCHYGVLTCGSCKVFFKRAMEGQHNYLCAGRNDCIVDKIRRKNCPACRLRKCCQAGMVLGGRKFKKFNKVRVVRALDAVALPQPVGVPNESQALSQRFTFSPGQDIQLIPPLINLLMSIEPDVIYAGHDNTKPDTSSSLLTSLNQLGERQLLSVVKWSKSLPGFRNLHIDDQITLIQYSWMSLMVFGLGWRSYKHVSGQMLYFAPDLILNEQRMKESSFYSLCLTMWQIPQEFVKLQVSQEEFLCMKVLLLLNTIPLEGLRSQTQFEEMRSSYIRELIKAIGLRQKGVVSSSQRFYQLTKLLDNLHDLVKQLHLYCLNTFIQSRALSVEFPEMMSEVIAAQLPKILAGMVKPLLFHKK
In short: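 PR-UAS-bla HEK 293T cells (beta-lactamase reporter under UAS) in 2% charcoal-stripped FBS, dosed with 23 nL compound after 6 hr, incubated 16hr at 37C. LiveBLAzer B/G FRET substrate added, fluorescence read after 2 hours.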

[6] = target: Progesterone receptor (Homo sapiens) (UniProt P06401); experiment: qHTS assay to identify small molecule antagonists of the progesterone receptor (PR) signaling pathway (AID 1346795; active = well fitted inhibition curve with a large enough effect in the signal ratio in the repeat runs, not every such curve was filed as active; the % refers to the signal ratio; also: potency is read from the fitted curve at half-maximal effect)
In short: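 PR-UAS-bla HEK293T cells with beta-lactamase reporter under UAS control, in 2% charcoal-stripped FBS, treated with compounds plus 1 nM promegestone (R5020, final) for 16 hr at 37C. Read-out: FRET beta-lactamase substrate fluorescence after 2 hr at room temperature.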

[7] = qHTS assay to identify small molecule antagonists of the progesterone receptor (PR) signaling pathway - cell viability counter screen (AID 1346798); also: series mostly up to about 92 µM; nearly all actives have a fitted effect of over 50% in size
In short: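 PR-UAS-bla HEK293T cells, 3,000/well in 2% charcoal-stripped FBS medium, dosed with compounds plus R5020 agonist and incubated 16 h at 37C. Viability then measured in the same wells by CellTiter-Glo luminescence after 30 min at RT.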

[8] = qHTS assay to identify small molecule agonists of the progesterone receptor (PR) signaling pathway - cell viability counter screen (AID 1346799; calls by dose curve; also: nearly all actives have a fitted effect of over 45% in size)
In short: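 Counter screen in the PR-UAS-bla HEK293T wells (2% charcoal-stripped FBS, 16 h compound exposure at 37 C) after the bla read. CellTiter-Glo added, 30 min at room temperature, luminescence read as cell viability.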

[9] = qHTS assay to identify small molecule antagonists of the TGF-beta/Smad signaling pathway - cell viability counter screen (AID 1346824); also: nearly all actives have a fitted effect of over 50% in size
In short: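 SBE-bla HEK 293T cells, incubated overnight, then compound plus 0.25 ng/mL TGF-beta1 (stock added) for 5 hr at 37 C. Viability was read in the same wells by CellTiter-Glo luminescence after 30 min at room temperature.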

[10] = qHTS assay to identify small molecule agonists of the TGF-beta/Smad signaling pathway - cell viability counter screen (AID 1346829); also: top concentration of the series differs between compounds; nearly all actives have a fitted effect of over 45% in size
In short: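 Cytotoxicity counter screen: CellTiter-Glo luminescence (30 min, room temperature) measured in the SBE-bla HEK 293T reporter wells after 5 hr compound treatment at 37 C and the 2 hr substrate step.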

[11] = qHTS assay to identify small molecule agonists of the TGF-beta/Smad signaling pathway (AID 1346859; active = well fitted activation curve with a large enough effect in the signal ratio in the repeat runs, not every such curve was filed as active; the % refers to the signal ratio; also: series mostly up to about 77 µM)
In short: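 SBE-bla HEK293T cells plated overnight, then compound exposure for 5 h at 37 C. Beta-lactamase reporter read with LiveBLAzer B/G FRET substrate after 2 h at room temperature, fluorescence at 405 nm excitation, 460/530 nm emission.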

[12] = target: Thyrotropin-releasing hormone receptor (Homo sapiens) (UniProt P34981); experiment: qHTS assay to identify small molecule antagonists of the thyrotropin-releasing hormone receptor (TRHR) signaling pathway (AID 1346877; active = well fitted inhibition curve with a large enough effect in the repeat runs, not every such curve was filed as active; also: series mostly up to about 51 µM)
Sequence of Thyrotropin-releasing hormone receptor (Homo sapiens) (P34981 whole entry, looked up): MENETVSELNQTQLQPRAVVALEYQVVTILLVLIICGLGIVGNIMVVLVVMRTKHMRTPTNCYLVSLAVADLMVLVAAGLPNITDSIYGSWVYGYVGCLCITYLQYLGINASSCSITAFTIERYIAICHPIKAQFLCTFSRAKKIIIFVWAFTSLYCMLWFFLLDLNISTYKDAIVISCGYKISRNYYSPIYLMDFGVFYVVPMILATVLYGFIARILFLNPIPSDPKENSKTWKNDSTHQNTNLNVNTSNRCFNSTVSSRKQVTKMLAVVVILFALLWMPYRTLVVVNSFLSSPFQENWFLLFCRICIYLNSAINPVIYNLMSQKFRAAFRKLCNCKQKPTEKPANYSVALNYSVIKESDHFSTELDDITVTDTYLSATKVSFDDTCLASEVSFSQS
In short: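 TRHR-expressing HEK293 cells loaded with calcium dye for 2 h at 37 C; compounds pre-incubated 5 min at room temperature before TRH challenge at 1 nM final. Intracellular calcium fluorescence read kinetically for 3 min; 15 concentrations in triplicate.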

[13] = Human pregnane X receptor (PXR) small molecule agonists, qHTS cell viability counter screen (AID 1346977); also: nearly all actives have a fitted effect of over 50% in size
In short: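 PXR-Luc HepG2 cells (2,000/well, 5% charcoal-stripped FBS) preincubated 5 hr, then exposed to compounds 24 hr at 37 C. Viability read in the same wells by CellTiter-Fluor fluorescence, reagent added at 23 hr, 1 hr incubation.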

[14] = Caspase-3/7 induction in HepG2 cells by small molecules, qHTS assay (AID 1346978); also: nearly all actives have a fitted effect of over 15% in size
In short: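 Wild-type HepG2 cells, 2,000/well, settled 5 hr at 37 C and 5% CO2, then compound-treated for 17 hr; caspase-3/7 activity read by luminescent Caspase-Glo 3/7 after 30 min at room temperature.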

[15] = Caspase-3/7 induction in CHO-K1 cells by small molecules, qHTS cell viability counter screen (AID 1346979); also: nearly all actives have a fitted effect of over 35% in size
In short: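 Wild-type CHO-K1 cells (1,500/well) treated with compound after 5 h plating; after 16 h at 37C, viability read as CellTiter-Fluor fluorescence following 1 h reagent incubation, in the same wells as the caspase read.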

[16] = Caspase-3/7 induction in CHO-K1 cells by small molecules, qHTS assay (AID 1346980); also: nearly all actives have a fitted effect of over 15% in size
In short: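 Wild-type CHO-K1 cells exposed to compounds for 17hr at 37 C, 5% CO2. Caspase-3/7 activity then measured by Caspase-Glo 3/7 luminescence after 30min at room temperature.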

[17] = Caspase-3/7 induction in HepG2 cells by small molecules, qHTS cell viability counter screen (AID 1346981); also: series mostly up to about 92 µM; nearly all actives have a fitted effect of over 30% in size
In short: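 Wild-type HepG2 cells, 2,000/well, settled 5 hr at 37 C, 5% CO2 before compound addition. Viability read by CellTiter-Fluor fluorescence, reagent added after 16 hr compound exposure, then 1 hr at 37C, in the same wells as the caspase read.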

[18] = target: Nuclear receptor subfamily 1 group I member 2 (Homo sapiens) (UniProt O75469); experiment: Human pregnane X receptor (PXR) small molecule agonists, qHTS assay (AID 1346982); also: nearly all actives have a fitted effect of over 35% in size
Sequence of Nuclear receptor subfamily 1 group I member 2 (Homo sapiens) (O75469 whole entry, looked up): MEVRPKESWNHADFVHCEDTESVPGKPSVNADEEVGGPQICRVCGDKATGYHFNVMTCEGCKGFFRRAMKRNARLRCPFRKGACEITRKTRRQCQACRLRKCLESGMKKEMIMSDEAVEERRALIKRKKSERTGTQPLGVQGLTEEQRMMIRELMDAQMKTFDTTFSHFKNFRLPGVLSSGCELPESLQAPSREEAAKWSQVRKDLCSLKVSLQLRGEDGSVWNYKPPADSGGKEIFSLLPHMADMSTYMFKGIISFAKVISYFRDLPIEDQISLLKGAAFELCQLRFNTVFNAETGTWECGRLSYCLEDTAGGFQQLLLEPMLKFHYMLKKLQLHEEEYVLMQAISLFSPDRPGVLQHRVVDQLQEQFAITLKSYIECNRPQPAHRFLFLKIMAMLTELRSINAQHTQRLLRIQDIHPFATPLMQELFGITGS
In short: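 PXR-Luc HepG2 reporter cells (CYP3A4-driven luciferase) in 5% charcoal-stripped FBS medium, plated 5 h before compound addition, then treated 24 h at 37C. Luciferase read by ONE-Glo luminescence after 30 min at room temperature.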

[19] = target: Thyrotropin-releasing hormone receptor (Homo sapiens) (UniProt P34981); experiment: qHTS assay to identify small molecule agonists of the thyrotropin-releasing hormone receptor (TRHR) signaling pathway (AID 1346891; calls by dose curve; also: series mostly up to about 58 µM)
In short: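 HEK293 cells expressing TRHR plated 18 h at 37 C/5% CO2, calcium dye-loaded 2 h at 37 C, then compound added (agonist mode); kinetic calcium fluorescence read 3 min at 1 s intervals; 15 concentrations in triplicate.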
% is scaled to controls: 0 for no effect and ±100 for the full control effect.

CCCCCCCCCCCC(C)=O
inactive: outcome [1] | Potency [2] | outcome [3] | outcome [4] | Potency [5] | Potency [6] | outcome [7] | Potency [8] | outcome [9] | outcome [10] | outcome [11] | outcome [12] | outcome [13] | outcome [14] | Potency [15] | outcome [16] | outcome [17] | Potency [18]

CN1C(CCl)Nc2cc(Cl)c(S(N)(=O)=O)cc2S1(=O)=O (centres undefined)
inactive: outcome [1] | Potency [2] | outcome [4] | Potency [5] | Potency [6] | outcome [7] | Potency [8] | outcome [9] | outcome [11] | outcome [13] | outcome [14] | Potency [15] | outcome [16] | outcome [17] | Potency [18]

Cc1cc2c(cc1CC(=O)c1sccc1S(=O)(=O)Nc1onc(C)c1Cl)OCO2
inactive: outcome [1] | Potency [2] | outcome [4] | Potency [5] | Potency [6] | outcome [7] | Potency [8] | outcome [9] | outcome [11] | outcome [13] | outcome [14] | Potency [15] | outcome [16] | outcome [17]

Nc1nc(Cl)cc(Cl)n1
inactive: outcome [1] | Potency [2] | outcome [4] | Potency [5] | Potency [6] | outcome [9] | outcome [10] | outcome [12] | Potency [19] | outcome [13] | outcome [14] | outcome [16] | outcome [17]

O=C(O)COc1ccc2ccccc2c1
inactive: outcome [1] | Potency [2] | outcome [4] | Potency [5] | Potency [6] | outcome [7] | outcome [9] | outcome [10] | outcome [12] | Potency [19] | outcome [13] | outcome [14] | outcome [16] | outcome [17] | Potency [18]

NNC(=O)CCCCC(=O)NN
inactive: outcome [1] | Potency [2] | outcome [4] | Potency [5] | Potency [6] | Potency [8] | outcome [9] | outcome [10] | outcome [11] | outcome [12] | Potency [19] | outcome [13] | outcome [14] | Potency [15] | outcome [16] | outcome [17] | Potency [18]

CC(=O)SC[C@@H](C)C(=O)N1CCC[C@H]1C(=O)N[C@@H](Cc1ccccc1)C(=O)O
inactive: outcome [1] | Potency [2] | outcome [4] | Potency [5] | Potency [6] | Potency [8] | outcome [9] | outcome [10] | outcome [11] | outcome [12] | Potency [19] | outcome [13] | outcome [14] | Potency [15] | outcome [16] | outcome [17] | Potency [18]

C=CCCCCCCCCCCCCCC
inactive: activity change, negative = cytotoxicity [1] -6.85% [at 19 µM] | activation [2] -0.0008% [at 19 µM] | activity change, negative = inhibition [3] 0.749% [at 19 µM] | activity change, negative = cytotoxicity [4] 1.42% [at 19 µM] | activity change, negative = inhibition [6] 7.49% [at 18.9 µM] | activity change, negative = cytotoxicity [7] 6.76% [at 18.9 µM] | activity change, negative = cytotoxicity [8] 11.1% [at 19 µM] | viability change, negative = cytotoxic [9] -0.4% [at 15.8 µM] | activity change, negative = cytotoxicity [10] 9.91% [at 15.8 µM] | activation [11] 0.917% [at 15.8 µM] | activity, negative = inhibition [12] 2.16% [at 10.5 µM] | activity change, negative = cytotoxicity [13] 1.28% [at 19 µM] | caspase activation [14] 1.32% [at 19 µM] | caspase-3/7 activation [16] 1.16% [at 19 µM] | activity change, negative = cytotoxicity [17] -0.984% [at 19 µM] | activation [18] 1.1% [at 19 µM]

N=C(N)S(=O)O
inactive: outcome [1] | Potency [2] | outcome [3] | outcome [4] | outcome [7] | Potency [8] | outcome [9] | outcome [10] | outcome [11] | outcome [12] | Potency [19] | outcome [13] | outcome [14] | Potency [15] | outcome [16] | outcome [17] | Potency [18]

CC(CN1CC(=O)NC(=O)C1)N1CC(=O)NC(=O)C1 (centres undefined)
inactive: outcome [1] | Potency [2] | outcome [4] | Potency [5] | Potency [6] | outcome [7] | outcome [9] | outcome [10] | outcome [11] | outcome [12] | Potency [19] | outcome [13] | outcome [14] | outcome [16]

CCCCCCCCCCCBr
inactive: outcome [1] | Potency [2] | outcome [4] | Potency [5] | Potency [6] | Potency [8] | outcome [9] | outcome [10] | outcome [11] | outcome [12] | Potency [19] | outcome [13] | outcome [14] | outcome [16] | outcome [17] | Potency [18]

COC(=O)c1ccc(NC(C)=O)cc1OC
inactive: outcome [1] | Potency [2] | outcome [3] | outcome [4] | Potency [5] | Potency [6] | outcome [7] | outcome [9] | outcome [10] | outcome [11] | outcome [12] | Potency [19] | outcome [13] | outcome [14] | Potency [15] | outcome [16] | outcome [17] | Potency [18]

Cc1cc(C)c(C)c(C)c1
inactive: outcome [1] | Potency [2] | outcome [4] | Potency [5] | Potency [6] | outcome [7] | Potency [8] | outcome [9] | outcome [10] | outcome [11] | outcome [13] | outcome [14] | Potency [15] | outcome [16] | outcome [17] | Potency [18]

COC(=O)c1c(C)cc(O)c(C)c1O
inactive: outcome [1] | Potency [2] | outcome [4] | Potency [5] | outcome [7] | outcome [9] | outcome [10] | outcome [11] | outcome [12] | Potency [19] | outcome [13] | outcome [14] | outcome [16] | outcome [17]
active: Potency [6] 19.3 µM

Cc1ccc(NC(N)=O)cc1
inactive: outcome [1] | Potency [2] | outcome [4] | Potency [5] | Potency [6] | outcome [7] | outcome [9] | outcome [10] | outcome [11] | outcome [12] | outcome [13] | outcome [14] | Potency [15] | outcome [16] | outcome [17] | Potency [18]

C[C@@H](CN1CC(=O)NC(=O)C1)N1CC(=O)NC(=O)C1
inactive: outcome [1] | Potency [2] | outcome [4] | Potency [5] | Potency [6] | Potency [8] | outcome [9] | outcome [10] | outcome [11] | outcome [12] | Potency [19] | outcome [13] | outcome [14] | Potency [15] | outcome [16] | outcome [17] | Potency [18]
